From PubChem BioAssay (Tox21)
Records with an inconclusive call do not appear. Calls of active or inactive are those of the source. Calls follow the shape of the full dose curve.

Experiment: p53 small molecule agonists, cell-based qHTS assay with rat liver microsomes: qHTS cell viability counter screen (AID 1963580); also: nearly all actives have a fitted effect of over 45% in size
Conditions: p53RE-bla HCT-116 + rat microsomes, ATP viability, 16 h; series mostly up to 66 µM; activity change, negative = cytotoxicity: at the top concentration
Text: National Center for Advancing Translational Sciences [NCATS]
Division of Preclinical Innovation [DPI]
U.S. Environmental Protection Agency [EPA]
National Institutes of Environmental Health Sciences [NIEHS]
National Toxicology Program [NTP]
U.S. Food and Drug Administration [FDA]
p53, a tumor suppressor protein, is activated following cellular insult, including DNA damage and other cellular stresses. The activation of p53 regulates cell fate by inducing DNA repair, cell cycle arrest, apoptosis, or cellular senescence. The activation of p53, therefore, is a good indicator of DNA damage and other cellular stresses. The CellSensor p53RE-bla HCT-116 cell line contains a stably integrated beta-lactamase reporter gene under control of the p53 response elements. The activation of the reporter gene under culture conditions can be detected by fluorescence intensity. This cell line was used to screen the Tox21 10K compound library in the condition of presence of rat liver microsomes and to identify agonists that activate the p53 signaling pathway after in vitro metabolic activation (Ooka et al., Archive of Toxicology 96:1975-1987, 2022). The cytotoxicity of the Tox21 compound library against the p53 RE-bla HCT-116 cell line was tested in parallel by measuring the intra cellular ATP content in the same wells.
Tox21 Assay Protocol Summary:
The p53RE-bla cells were dispensed at 4,000cells/3ul/well in 1536-well black-clear bottom plates. After the assay plates were incubated at 37 C, 5% CO2 incubator for 5 hours, 23 nL of compounds dissolved in DMSO, positive controls or DMSO only was transferred to the assay plate. Following compound addition, 3 uL of rat liver microsomes (Molecular Toxicology, Boone, NC) at final concentration of 0.5 mg/mL and 1uL of B-Nicotinamide adenine dinucleotide 2'-phosphate (NADPH) at final concentration of 0.5 mg/mL were transferred to the assay plate. The plates were incubated at 37 C for 16 hours. 1 uL of LiveBLAzer detection mixture was added to each well and the plates were incubated at room temperature in the dark for 2 h. Fluorescence intensity at 460 and 530 nm emission and 405 nm excitation were measured by an Envision plate reader. For cell viability readout that measures cytotoxicity, 4 ul/well of CellTiter-Glo reagent was added into the assay plates using a Flying Reagent Dispenser. After 30 min incubation at room temperature, the luminescence intensity in the plates was measured using a ViewLux plate reader.
% is scaled to controls: 0 for no effect and ±100 for the full control effect; potency is read from the fitted curve at half-maximal effect.

SMILES	activity change, negative = cytotoxicity	Potency
CCOc1cc(C(C)(C)C)ccc1C1COC(c2c(F)cccc2F)=N1 (stereo not given)	-12.9% [at 30.3 µM] (inactive)	
CCC(C)(C)C(=O)OC1=C(c2ccc(Cl)cc2Cl)C(=O)OC12CCCCC2	15.3% (inactive)	
CC(C)(CCl)C(=O)Cl	-7.27% (inactive)	
O=c1oc2ccccc2c(O)c1Cc1c(O)c2ccccc2oc1=O	-0.654% [at 30.3 µM] (inactive)	
CNC(C)Cc1ccccc1OC (stereo not given)	-2.04% [at 30.3 µM] (inactive)	
COc1ccc(-c2ccccc2)cc1NNC(=O)OC(C)C	-11.6% (inactive)	
CC(Cc1ccccc1)NCCCCl (stereo not given)	-2.35% [at 30.3 µM] (inactive)	
CCCCCCC[CH2][Sn]([Cl])([Cl])[CH2]CCCCCCC	-7.03% (inactive)	
COC1CC(=C(c2cccs2)c2cccs2)C[N+](C)(C)C1 (stereo not given)	-0.425% [at 30.3 µM] (inactive)	
COP(N)(=S)Oc1ccccc1C(=O)OC(C)C (stereo not given)	0% (inactive)	
O=C(Oc1ccc(Br)cc1)N1CCN2CCC1CC2	-6.65% (inactive)	
CCC[CH2][Sn]([CH2]CCC)([O]C(C)=O)[O]C(C)=O	-1.71% (inactive)	
C=C(C)C(=O)OCCCCOC(=O)C(=C)C	16.7% (inactive)	
CCOC(=O)OC1=C(c2cc(C)ccc2C)C(=O)NC12CCC(OC)CC2 (stereo not given)	-23.2% (inactive)	
COP(=O)(OC)Oc1ccc([N+](=O)[O-])cc1	1.22% (inactive)	
COP(=O)(OC)O/C(=C/Cl)c1cc(Cl)c(Cl)cc1Cl	0.587% (inactive)	
CN(C)C1CCCCC1	0.426% (inactive)	
N#Cc1c(Cl)cccc1Cl	-1.93% (inactive)	
CCOP(=S)(Oc1ccc([N+](=O)[O-])cc1)c1ccccc1 (stereo not given)	2.61% (inactive)	
Cc1nc(N(C)C)nc(OC(=O)N(C)C)c1C	0.158% (inactive)	

SMILES	activity change, negative = cytotoxicity	Potency
Oc1cc(Cl)c(Cl)c(Cl)c1Cl		17.8 µM (active)
COC(=O)C1=CCCN(C)C1	0.143% [at 30.3 µM] (inactive)	
N#CCCl	-9.34% (inactive)	
COP(=S)(OC)Oc1c(Cl)cc(C)cc1Cl	-6.23% (inactive)	
O=[N+]([O-])c1cc(C(F)(F)F)cc([N+](=O)[O-])c1Cl	-2.21% (inactive)	
CC(C)[N+](=O)[O-]	0.201% (inactive)	
CS(=O)(=O)c1cc(C(F)(F)F)ccc1C(=O)c1cnoc1C1CC1	-1.94% (inactive)	
CN1C(=O)[C@@H](NC(=O)c2cc3ccccc3[nH]2)N=C(c2ccccc2)c2ccccc21	0.0561% [at 30.3 µM] (inactive)	
CC(=O)[O-].CC(=O)[O-].O.O.O.[Pb+2]	-0.292% (inactive)	
CC(C)(C)c1ccc(OP(=O)(Oc2ccccc2)Oc2ccccc2)cc1	-0.798% (inactive)	
CC(C)(C)NC[C@H](O)c1ccc(O)cc1Cl	-1.79% [at 30.3 µM] (inactive)	
COCCOCCO		1.62 µM (active)
C1CCNCC1	0.205% (inactive)	
Oc1ccc(Cl)c(Cl)c1Cl	-28.8% (inactive)	
O=[N+]([O-])c1ccc(O)c([N+](=O)[O-])c1		inactive
O=C(Nc1ccccc1-c1ccc(Cl)cc1)c1cccnc1Cl	-10.3% (inactive)	
O=S(=O)(NS(=O)(=O)C(F)(F)F)C(F)(F)F	-3.65% (inactive)	
CN1COCN(Cc2cnc(Cl)s2)/C1=N\[N+](=O)[O-]	0.958% (inactive)	
Cc1cc(C(C)(C)c2ccc(O)c(C)c2)ccc1O	-1.34% (inactive)	
O=c1[nH]c(Cl)c(Cl)cc1Cl	10.5% (inactive)	
